The supplement of paper PMC6555819

System: VDR:RXRa (NR concentration 270 nM, RXRa partner concentration 90 nM)
Test: PBM binding z-score (relative to random genomic background probes); higher = stronger binding; sequences stand for … in GC…GCGATTGACAGCGTAGAATGAAGG
Method: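 Protein-binding microarray (Agilent 4x180K custom design, double-stranded 60-nt probes: 5' GC cap, 34-nt variable region, 24-nt constant primer region; full probe sequence given). Purified or IVT nuclear receptor:RXRα heterodimers (3:1 NR:RXRα, mostly 270:90 nM) or homodimers were incubated for 1 h in PBS with 2% milk and no ligand, then detected with Alexa488 antibodies. Fluorescence from o1-orientation probes (~5 replicates averaged) was converted to z-scores against 500 random hg19 background probes. Variable regions are seed direct-repeat (DR0–DR5) sites, all their single-nucleotide variants and half-site ablations.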

| Sequence | PBM binding z-score |
| --- | --- |
| TATACAGGGTCAAAGGCTAGAGTACGAATGTCGA | 4.8 |
| ACAGACAGGTGATGAAGGTAACTCATGCTATCAT | 0.111 |
| CTCAAAAGGTCGTGCTCAGGTGAGTATACCAAAC | 3.5 |
| TCTTGTAGATCAAAAGGAGGTTAAGAAAGATCGA | 0.807 |
| GCTAGTTGGTCAGTAAAAGGTCACACCCCGGTCG | 3.83 |
| TCTTCTAGATCAATAGAGGTTAAGAAAGTGCGCT | 1.94 |
| CGAACTAGGTCATTGACAGGAGAGTGAATAGTAA | 1.62 |
| CCTATTAGTTAACCATAAGGGCAACCGAAGCTCG | 0.653 |
| ACTAGTTGATCAGCTGAGGTCACACACAATTCGG | 4.02 |
| AGTCGAAGTTCAGGACGAGGTAACGTAAAGCACG | 1.15 |
| TAGCTTAGGTCATTGGGCCAGTATAGTACGCATC | 2.4 |
| ATCTCTCGGTAACCAAGTTCAGTGAATGCCGAAC | 2.72 |
| AGAATGAGGTGATTAAGATCAGGGAATTGCGGTC | 0.0675 |
| TTACCAAGGGGAGCTGAGGTCGTTGATCCAACTC | 2.08 |
| TCATATAGGTAAAGGGTGAAAGTCGGTGTGGTAA | 1.17 |
| CCTTACGGGTCAAGGTCATAGCACGGGTGGTACG | 5.14 |
| CGAACTAGGTCGGAACAGGACAGTGAAGGATGAT | -0.292 |
| CAGCCTAGGTCAGGGCCAGTCTAGGAGGAACGTT | 0.0507 |
| CCTCGGAGGACAGAAGGGCAGAGCTGTCCGCTTT | -0.902 |
| CCGACTGGGGCAGAAAGGTTTCCATACCATCCGG | -0.642 |

| Sequence | PBM binding z-score |
| --- | --- |
| CCTACTGGGCCAAAGGTCATTTATTCCAATGCTC | 4.34 |
| TCAAATAGGTAAATGCTAGGTGAAAGTCCGATCT | 0.866 |
| TCGCGTAGGTTAGGGGCATTCAGAATGGCGTCGA | 0.397 |
| TCATATAGGTAAACAGGTGAGAGTCCGTAAGTTA | 1.01 |
| TGAATGAGGTTATAAGATCAGGCAACGTTGCAAA | 0.915 |
| TGTCAAAGTTCAAAGGAAACGTAAGTATCCACAC | 3.86 |
| TAGCCTAGGACATGGGCCAGTATACCACGCGAAC | -0.512 |
| CGTCCAAGGCCAAAGGTCAGTGAAGAGATGACGG | 3.16 |
| AATACAGGGTCATTGTAGGCCAGAGTACGCACAG | 5.08 |
| AGAACGAGGGCAATAAGTTGATAGCACGGGTGGC | 3.26 |
| GGAACGAGGGCAAGTTGATAGCAGAGTTTGATGG | 0.688 |
| ACAGACAGGTGAGTGAAGGTAACTTAGCTGGACG | -0.357 |
| TGTCAAAGTTTAAAGGTAACGTAAGTATCCACAC | 1.33 |
| TCAGACAGGTGGAGGTAACTCAGGTACGCAGTCG | 0.574 |
| TCTTGTAGATCAAGCCGGTTAAGAAAGCCTGAGT | 0.32 |
| GCTAGTTGATCAGTAAAAGGTCACACACCGGTCG | 3.87 |
| TAGCCTAGATCATTGGGCCAGTATAGTACGCATC | -0.685 |
| CCTCGGAGGACAACAGGAGATCAGAGCTGCCAGA | -0.616 |
| AATACAGGGTCACTAGGCCGGAGTAGGTACGAAT | 4.11 |
| ATCTCTAGGTAACAAGTTTAGTGAAAGAGAGGAC | 0.823 |
